Experimental findings from ChEMBL document CHEMBL3433997, “St. Jude Leishmania screening dataset” (2016) are described below.

What all share (format): functional
In experiment [1] the target is Solute carrier family 2, facilitated glucose transporter member 1 (Homo sapiens) (UniProt P11166). Nature of the experiment: ST_JUDE_LEISH: Cytotoxicity at 2uM final concentration against transgenic Leishmania Mexicana promastigotes LmGLUT1 that are glucose transport deficient and complemented with the human glucose transporter GLUT1. Activity is measured by DNA content using SYBR green in vitro.
Sequence of Solute carrier family 2, facilitated glucose transporter member 1 (Homo sapiens) (P11166 whole entry): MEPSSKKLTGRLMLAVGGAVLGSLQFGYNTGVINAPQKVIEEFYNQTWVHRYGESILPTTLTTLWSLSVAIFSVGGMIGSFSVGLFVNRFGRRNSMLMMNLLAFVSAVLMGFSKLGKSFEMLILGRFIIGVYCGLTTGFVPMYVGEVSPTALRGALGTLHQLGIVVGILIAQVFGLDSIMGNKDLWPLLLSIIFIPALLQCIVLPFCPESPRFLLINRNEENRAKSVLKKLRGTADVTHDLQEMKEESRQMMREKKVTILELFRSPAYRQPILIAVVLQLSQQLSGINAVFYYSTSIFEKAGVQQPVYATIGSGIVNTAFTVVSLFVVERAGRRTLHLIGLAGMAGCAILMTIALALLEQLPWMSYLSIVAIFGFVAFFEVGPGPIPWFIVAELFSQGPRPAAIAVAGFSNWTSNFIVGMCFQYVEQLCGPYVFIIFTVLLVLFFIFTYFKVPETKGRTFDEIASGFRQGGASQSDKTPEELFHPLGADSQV

Experiment [2] concerns the target Hexose transporter 1 (Plasmodium falciparum) (UniProt O97467). Nature of the experiment: ST_JUDE_LEISH: Cytotoxicity at 2uM final concentration against transgenic Leishmania Mexicana promastigotes LmPfHT that are glucose transport deficient and complemented with the Plasmodium falciparum hexose transporter. Activity is measured by DNA content using SYBR green in vitro.

The target of experiment [3] is Glucose transporter (Leishmania mexicana) (UniProt O61059). As to the kind of experiment: ST_JUDE_LEISH: Cytotoxicity at 2uM final concentration against transgenic Leishmania Mexicana promastigotes LmGT2 that are glucose transport deficient and complemented with the L. Mexicana glucose transporter 2. Activity is measured by DNA content using SYBR green in vitro.

As a reminder, the inhibition is the change of the read-out against control, counted positive when it falls.

As for `N=C(N)NN=CC(=O)Nc1ccc(C(F)(F)F)cc1`, the inhibition was -0.81% in experiment [1], -0.97% in experiment [2] and 3.39% in experiment [3].
`Cc1ccc(F)c(CN2CCC(N3CC(c4ccccc4)(c4ccccc4)OC3=O)CC2)c1Cl`: the results for the inhibition in experiment [1], in experiment [2] and in experiment [3] were 10.4%, 9.52% and 9.68%, respectively.
As for `CC(C)COc1ccc(Cl)cc1Cc1ccc(-c2nc3ccc(Cl)cc3[nH]2)o1`, the inhibition in experiment [1] was -1.56%; in experiment [2], 2.55%; in experiment [3], 1.16%.
For `CC(C)CCN1CCC(Oc2ccc(NC(=O)c3ccc(F)cc3)cc2Cl)CC1`, the inhibition in experiment [1] is -2.57%; in experiment [2] it was -4.4%; in experiment [3] it was 0.92%.
As for `CC1(C)NC(N)=NC(=N)N1OCCCOc1cc(Cl)cc(Cl)c1`, the inhibition in experiment [1] worked out at 4.4%; in experiment [2], 7.49%; in experiment [3], 2.47%.
Consider `COc1ccccc1/C=C/C(=O)NCCC1CCN(CCCCCNC(=O)/C=C/c2ccc(Cl)c(Cl)c2)CC1`, for which the inhibition stood at 16.2% in experiment [1], 13% in experiment [2] and 12.2% in experiment [3].
The like results for `COc1cccc(CCc2ccc(O)c3c2C[C@H]2C[C@H]4[C@H](N(C)C)C(O)=C(C(N)=O)C(=O)[C@@]4(O)C(O)=C2C3=O)c1` were, in that order, 4.53%, 4.13% and 1.64%.
On to `O=C(Nc1ccccc1)OCCOc1ccc(CC2SC(=O)NC2=O)cc1` (stereo not drawn), for which the inhibition in experiment [1] was 2.13%; in experiment [2], 3.76%; in experiment [3], 2.23%.
With `COc1ccc(CNC(=O)C2Cc3ccccc3CN2Cc2ccc3ccccc3c2)cc1` (stereo not drawn), the inhibition in experiment [1] was 2.51%; in experiment [2], 1.12%; in experiment [3], -0.58%.
Regarding `Cc1cc(NC(=O)NC(=N)N)ccc1Cl`, the inhibition was determined as 6.27% in experiment [1], 5.72% in experiment [2] and 3.21% in experiment [3].
Turning to `CC(C)(C)CN1C(=O)C(c2ccccc2)(c2ccccc2)N=C1N`, the inhibition came to 2.88% in experiment [1], 2.58% in experiment [2] and 1.88% in experiment [3].
For the compound `O=C(Cn1c(SCc2cccc(F)c2F)cc(=O)c2ccccc21)N(CCCn1ccnc1)Cc1ccc(-c2ccc(C(F)(F)F)cc2)cc1`, the values for the inhibition in experiment [1], in experiment [2] and in experiment [3] were 3.11%, 1.44% and 2.6%, respectively.
In the case of `O=C(/C=C/c1ccc(Cl)c(Cl)c1)NCCCCCN1CCC(NC(=O)c2cc(Cl)ccc2F)CC1`, the inhibition was 2.96% in experiment [1], 1.12% in experiment [2] and -0.02% in experiment [3].
On the same counts, the results for `C[C@H](Cc1ccc(Oc2ccc(C[C@@H](C)NC[C@H](O)c3cccc(Cl)c3)cc2)cc1)NC[C@H](O)c1cccc(Cl)c1` are 106%, 104% and 102%.
Turning to `CN1CCc2ccc(NC(=O)Nc3cccc([N+](=O)[O-])c3)cc2C1`, the inhibition in experiment [1] worked out at 1.58%; in experiment [2], 0.7%; in experiment [3], 1.63%.
`COc1cc(OCCCN(C)Cc2ccc(OC)c(OC)c2)ccc1NC(=O)c1cccc2c(O)c3cccc(F)c3nc12`: the inhibition is 2.95% in experiment [1], 2.52% in experiment [2] and 0.63% in experiment [3].
On to `Cc1cc(C(=O)CN2C(=O)NC(C)(c3cccc4ccccc34)C2=O)c(C)n1Cc1ccco1` (stereo not drawn), for which the inhibition in experiment [1] was 6.55%; in experiment [2], 6.14%; in experiment [3], 4.09%.
Regarding `CC(=O)Nc1ccc(S(=O)(=O)N2CCN(c3nc(NC4CCCC4)c4ccccc4n3)CC2)cc1`, the inhibition in experiment [1] amounted to 0.69%; in experiment [2], 3.35%; in experiment [3] it was 2.94%.
Take `O=c1cc(NCCCNC2CCOc3c(I)cc(Cl)cc32)[nH]c2ccccc12` (stereo not drawn): the inhibition in experiment [1] amounted to 2.44%; in experiment [2] it was 4.6%; in experiment [3], 1.03%.
On the same counts, the results for `CCN(CC)CCN(Cc1ccc(-c2ccc(C(F)(F)F)cc2)cc1)C(=O)Cn1c(CCc2cccc(F)c2F)nc(=O)c2ccc(C)cc21` are 0.88%, 1.15% and 0.22%.
Take `CCC(CC)N1C(=O)C(c2ccccc2)(c2ccccc2)N=C1N`: the inhibition in experiment [1] is 1.48%; in experiment [2], 3.51%; in experiment [3], 1.61%.
As for `Cc1sc2ccc(Cl)cc2c1S(=O)(=O)Nc1ccc2nccc(N3CC(C)NC(C)C3)c2c1` (stereo not drawn), the inhibition was determined as 3.66% in experiment [1], 4.16% in experiment [2] and 6.32% in experiment [3].
In the case of `COc1cc(C(=O)N2C(c3nccs3)C(C(=O)N(OC)C(C)c3ccccc3)CC2(CC(C)C)C(=O)OC(C)(C)C)ccc1C(C)(C)C` (stereo not drawn), the inhibition was 4.49% in experiment [1], 3.71% in experiment [2] and 1.29% in experiment [3].
With `O=C(NCC1CCN(Cc2cccc(C(F)(F)F)c2)C1)c1cc(-c2cccc(Cl)c2)cs1` (stereo not drawn), the inhibition was 1.83% in experiment [1], 1.37% in experiment [2] and -3.57% in experiment [3].
The like results for `O=C(Nc1ccc(-c2cccc(-c3nc4ccccc4[nH]3)c2)cc1)Nc1ccc(Cl)c(Cl)c1` were, in that order, -0.46%, 0.83% and 0.9%.
With `CNCCNCc1ccc(-c2ccc(-c3nc4cccc(C)c4[nH]3)cc2)cc1`, the results for the inhibition in experiment [1], in experiment [2] and in experiment [3] were 5.52%, 4.65% and 4.77%, respectively.
Consider `COc1cc2ncnc(Nc3ccc(OCc4ccccc4Br)c(OC)c3)c2cc1OC`, for which the inhibition in experiment [1] was 1.37%; in experiment [2] it was 0.69%; in experiment [3], -0.16%.
Turning to `COc1cc2c(OC)cccc2cc1CNCCCCCCNCc1cc2cccc(OC)c2cc1OC`, the figures for the inhibition in experiment [1], in experiment [2] and in experiment [3] were 0.11%, 6.08% and -0.11%, respectively.
With `O=C(Nc1ccc(Cl)cc1)c1ccc(CN2CCCN(CC3CCCCC3)CC2)cc1`, the inhibition in experiment [1] amounted to 4.77%; in experiment [2] it was 7.11%; in experiment [3], 5.54%.
Turning to `COc1cc(CNC[C@@H](O)[C@H](Cc2ccccc2)NC(=O)c2cc(OC(C)C)cc(N3CCCS3(=O)=O)c2)cc(OC)c1`, the inhibition was found to be 4.85% in experiment [1], 4.74% in experiment [2] and 2.1% in experiment [3].
Turning to `CCCc1cc(=O)[nH]c(-n2nc(C)cc2NC(=O)CC(c2ccccc2)c2ccccc2)n1`, the inhibition was -2.15% in experiment [1], 1% in experiment [2] and 2.15% in experiment [3].
On the same counts, the results for `Cc1ccc(-c2ccc(NC(=O)N3CCc4cc(Br)c(N5CCN(C)CC5)cc43)cc2)cn1` are 2.03%, 1.29% and 2.24%.
`O=C(Nc1cc(C(F)(F)F)ccc1-n1cncn1)C1(c2ccccc2)CC1`: the inhibition in experiment [1] was -1.28%; in experiment [2], -1.95%; in experiment [3] it was 0.27%.
Regarding `COc1ccc(-c2ccc(NC(=O)c3cccc(Cl)c3)cc2)cc1CN1CCN(C)CC1`, the inhibition in experiment [1] amounted to 6.52%; in experiment [2] it was 4.97%; in experiment [3], 3.15%.
With `CCC(=O)NC(c1ccco1)c1cc(Cl)c2cccnc2c1O` (stereo not drawn), the inhibition in experiment [1] amounted to 12.9%; in experiment [2], 12.3%; in experiment [3] it was 10.7%.
Regarding `CC1(C)N=C(N)N=C(N)N1O`, the figures for the inhibition in experiment [1], in experiment [2] and in experiment [3] were -0.13%, 1.38% and 0.94%, respectively.
